Laboratory results: ChEMBL document CHEMBL3988442, “University of Dundee, Small-Polar-MMV Screening Library” (2021)
In all, about 48,000 compounds went through this assay and about 13,000 (27%) showed an effect of 50% or more. The list shows a part of the results.

System: Wolbachia pipientis
Experiment: Anti-Wolbachia Cell-Based Screen
Type: functional
Parameters: scale not given: in the data most compounds retested in dose-response had high values
Settings: 5 µM

SMILES	Percent Effect [%]
Cc1n[nH]c(C)c1-c1nccnc1CC1CCN(S(C)(=O)=O)C1 (configuration not stated)	111.1
O=C(O)C(F)(F)F.OCCN1CCC(F)(F)C2(CCN(c3cnccn3)C2)C1 (configuration not stated)	101.7
Cc1cnc(C(=O)N2CCCN(Cc3cnn(C(C)C)c3)CC2)cn1	1.046
Cl.OC(CNCc1ccccc1C(F)(F)F)c1ccccc1 (configuration not stated)	-21.52
CN(Cc1nccn1C)C1CCCN(CCCc2ccccc2)C1 (configuration not stated)	7.706
CC(C)Oc1ccc(CSc2nnc(CN3CCCC3=O)o2)cc1	-8.061
N#Cc1ccc(CS(=O)(=O)NC(=O)c2ccc3c(c2)COC3)cc1	-4.05
O=C(O)C(F)(F)F.O=C([C@@H]1CC[C@@H]2[C@@H](CCN2c2ccncn2)O1)N1CCCCO1	117.6
c1cnnc(N[C@@H]2CC[C@@H]3CN(Cc4c[nH]c5ccccc45)C[C@@H]32)c1	81.26
Cc1ccc(S(N)(=O)=O)cc1C(=O)N1C[C@@H](CN(C)C)[C@@H](CO)C1	4.643
Cc1[nH]/c(=N\C(=O)c2csc(NC3CC3)n2)sc1C	5.659
O=C1COC2(CCN(Cc3ccccn3)CC2)CN1CC1CC1	3.205
COCCCN1CCN(c2ncnc3nc(C)cc(C)c23)CC1	-12.49
CC(C)(C)c1cnc(CN2CCC(NC(=O)C3CCOCC3)CC2)o1	-13.41
O=C(c1ccc(N2CCCC2)nn1)N1CCCc2ccc(F)cc21	-11.11
O=C(c1cnc(-c2cnccn2)s1)N1CCCC(n2cccn2)C1 (configuration not stated)	90.03
CC(C)C(C)N1Cc2cccc(NCC(=O)N(C)C)c2C1 (configuration not stated)	11.84
c1ccc2sc(CN3CCCC3c3noc(C4CC4)n3)nc2c1 (configuration not stated)	1.502
CCOC1COC2(CCN(Cc3cccc(C)n3)CC2)C1.O=C(O)C(F)(F)F (configuration not stated)	109.8
CCNC(=O)[C@@H]1C[C@H](NC(=O)c2cc(=O)[nH]c3ccc(C)cc23)CN1C	116.2
O=S(=O)(C1CC1)N1CCC2(CN(c3ncccn3)C2)C1	-12.56
COCC(=O)N1CCCC1c1nccnc1Nc1ncccn1 (configuration not stated)	112.6
O=C(Cn1ccc2ccccc21)NCc1cc(N2CCOCC2)ncn1	-2.844
COCc1cc(N2CCc3onc(-c4cccc(OC)c4)c3C2)ncn1	-6.434
CNC(=O)NC(=O)COc1c(C(C)=O)ccc(Cl)c1Cl	18.02

SMILES	Percent Effect [%]
CC1CCN(C(=O)c2cnc3cc(C(=O)N(C)C)n(C)c3c2)CC1	124.9
CCCNC(=O)N1CCC(Oc2cc(C)ccc2F)(C(=O)O)CC1	-9.891
O=C(N1CCOCC1)N1CCc2[nH]nc(COc3cccc(Cl)c3)c2C1	2.718
CCOc1cccc(NC(=O)c2cnc(C)cn2)n1	87.8
Cc1nn(C)c2c(=O)n(CC(=O)NC3CCCCC3)ccc12	138.3
Cc1cc(C)n(CC(=O)N2Cc3cnc(C(C)(C)C)nc3C2)n1	-6.513
CC(C)N1CCN(C)CC1c1nnc2ccc(C(=O)N3CCCC3)cn12 (configuration not stated)	-1.369
Cc1cnn(CC2CCCCN2Cc2cc(C)on2)c1 (configuration not stated)	27.16
Cc1cc(C(=O)N2CCCC(N3CCNC3=O)C2)nn1C(C)(C)C (configuration not stated)	-5.29
O=C1c2cccnc2OC(CN2CCOCC2)CN1C1CCC1 (configuration not stated)	113.2
CCC(CC)(CNC(=O)OC(C)(C)C)NC(=O)c1cnccn1	8.305
Cc1cnc(NC(=O)N2CCOCC2)s1	-16.98
Cc1nccn1-c1cccc(C2CCCN2S(=O)(=O)N(C)C)n1 (configuration not stated)	5.145
CN(Cc1ccc2c(c1)OCO2)Cc1nc(-c2ccco2)no1	2.905
Cc1nnc2n1CCN(C(C)c1nnc(-c3cccs3)o1)C2 (configuration not stated)	4.366
CCCNC(=O)CCC(=O)n1nc(C)c2ccccc21	168.2
CC(C)(C)c1csc(CNC(=O)C2NCCc3[nH]cnc32)n1 (configuration not stated)	-12.08
COc1cccc(C(=O)N2CCN(C(=O)CCCc3cn[nH]c3)CC2)c1	-9.764
Cn1cnnc1C1CCN(c2cncc(-n3cccn3)n2)CC1	0.9995
CN1CCN(CCCN(C)S(=O)(=O)CC2CCCCC2)CC1	-9.559
CC(O)c1cn(CC2CCN(C(=O)CN3CCCC3=O)CC2)nn1 (configuration not stated)	-6.496
CC(C)n1cnc(-c2nc(C(=O)NC3CC3)c3ccccn23)c1	100.7
COCCN(Cc1ccc(F)cc1Cl)C(=O)c1cnn(C)c1C	-5.759
Cc1ccc([C@@H]2CN(C(=O)c3cc(C)n[nH]3)C[C@H]2NC(=O)C2CC2)cc1	4.814
CCSc1ccc(NC(=O)N2CCCC2c2ccncc2)cn1 (configuration not stated)	-0.7424

SMILES	Percent Effect [%]
CNc1ncc(CN(C)C(=O)CCc2[nH]nc3c2CCCC3)cn1	98.75
Nc1cc(-c2cncnc2C2CCN(C(=O)c3ccccc3)C2)ccn1 (configuration not stated)	132.6
O=C(N1CCOCC(O)C1)C1(c2ccc(Cl)cc2)CCC1 (configuration not stated)	-14.09
CN(C)S(=O)(=O)N1CC[C@H]2OCC[C@@]2(COc2cccnc2)C1.O=C(O)C(F)(F)F	7.883
Cc1ccoc1C(=O)N1CC[C@@H]2O[C@@H](C)C[C@H]2C1	0.7135
Fc1ccc(CN2CCCn3cnc(COCC4CC4)c3C2)cc1.O=C(O)C(F)(F)F	3.17
CCC(CC)C(=O)NCCC(=O)N1CCN(c2ccccn2)CC1	117
Cn1cc(-c2ncc3c(c2C(=O)O)CCN(Cc2ccco2)C3)cn1.O=C(O)C(F)(F)F	100.1
CN1CCOC(CN(C(=O)CCc2ccco2)c2nccs2)C1 (configuration not stated)	89.12
Cn1c2c(c(=O)n1C)CN(C(=O)c1ccco1)CCC2	0.5105
Cc1nc(CN2CCCC(CCc3ccccc3F)C2)c[nH]1 (configuration not stated)	15.72
Cc1cc(C2CCCN(CCNS(=O)(=O)c3ccccc3)C2)n[nH]1 (configuration not stated)	94.49
O=C(O)C(F)(F)F.O=C(O)C(F)(F)F.c1snnc1CN1C[C@H]2CCC[C@@H](CN3CCOCC3)[C@H]2C1	4.838
O=C(C1CCC1)N1CCO[C@H]2[C@H](OCCCn3cccn3)CC[C@@H]21.O=C(O)C(F)(F)F	102.2
O=C(NCC1CC1)C12CC(CN1Cc1nccs1)C2	-8.528
Cc1nn(CC(C)C)c(N(C)C)c1CNCc1cccnc1N(C)C	-5.662
CC(C)COCCCNC(=O)NC(C)c1ccc(-n2cncn2)cc1 (configuration not stated)	-8.242
Cc1nn(C)c(C)c1OCC(=O)NCC(O)c1ccccc1F (configuration not stated)	-4.984
CSc1ccc(NCC(=O)NCC2CC2)cc1F	-20.57
O=C(c1ccccn1)N1CC[C@H]2C(=O)N(c3ccsc3)CCO[C@H]2C1	-15.02
Cn1cnc(S(=O)(=O)N2CCN(CC3CC3)c3ncccc3C2)c1.O=C(O)C(F)(F)F.O=C(O)C(F)(F)F	-19.75
CN1Cc2ccccc2N(CC(O)C(F)(F)F)CCC1=O (configuration not stated)	95.04
CC(C)(C)SCC(=O)NC(C)(C(N)=O)c1cccc(Cl)c1 (configuration not stated)	113.7
COc1ccc(/C=C/CN2CCC3(CC2)CN(C)C(=O)O3)cc1	-13.05
CC(O)CN1CCN(C(=O)c2ccc(CN(C)C)cc2)CC1 (configuration not stated)	105.8

SMILES	Percent Effect [%]
COc1ccc(C#N)cc1CSCCN1CCOCC1	-1.196
CCOC(C)c1nc(COc2nc(C)no2)cs1 (configuration not stated)	-4.126
Cc1cccc(C2CCCN2C(=O)CN(C)S(C)(=O)=O)c1C (configuration not stated)	-12.58
CC1=N[C@@]2(CC[C@@H]3CN(C(=O)NC(C)C)C[C@@H]32)C(=O)N1CC(C)C	1.346
CCCN1CCCC2(CCN(Cc3cncn3C3CCCC3)C2)C1=O (configuration not stated)	1.607
CC[C@H]1CN(C(=O)C(C)(C)C)CC[C@H]1CC(=O)O	0.9693
Cc1cc(C(=O)Nc2ccnc(OC3CCOC3)c2)c(C)o1 (configuration not stated)	-9.731
CN(Cc1nnc(C2CC2)o1)C(c1ccc(F)cc1)c1cccnc1 (configuration not stated)	14.1
Cn1nc(C(=O)NCc2cccc(Cn3ccnc3)c2)ccc1=O	-21.54
CCCN1C[C@H]2CC[C@@H]1CN(c1nnc(C(C)C)s1)C2	100.1
O=C(CNC(=O)N(Cc1ccoc1)C1CCCCC1)N1CCCC1	-3.863
O=c1n(Cc2ncccn2)nc(C2CCNCC2)n1-c1ccccc1	0.768
O=C(NCC1CCCO1)c1nc2c(s1)CCCN2CC1CC1 (configuration not stated)	97.2
CNS(=O)(=O)c1cccc(S(=O)(=O)Nc2ncc(C)s2)c1	2.588
C=C(C)COc1cccc(CNCCc2c[nH]cn2)c1	-1.571
O=C(c1c[nH]c(=O)[nH]c1=O)N1CCCC(c2cnccn2)C1 (configuration not stated)	111.3
CCCOCC(=O)Nc1ncc(I)cc1C	-6.497
COCC1CN(C(=O)COc2ccc(C)cc2)Cc2cn(C)nc21.O=C(O)C(F)(F)F (configuration not stated)	-4.21
CCn1c(C2CCCN(Cc3ccc(OC)c(C)c3C)C2)nn(C)c1=O (configuration not stated)	24.51
O=C(Cc1csc(-c2ccccc2F)n1)NCc1ccc(C(=O)O)cc1	91.75
Cn1ccc(C(=O)NC2CCC23CCN(Cc2cccnc2)CC3)c1.O=C(O)C(F)(F)F.O=C(O)C(F)(F)F (configuration not stated)	0.1855
O=C(NCc1cnc2n1CCN(c1ncc(F)cn1)CC2)C1CCC1	15.93
